Rows were chosen to be rich in hits. Some 12% of all compounds tested hit in one or more screens of this group.
BAZ2B block – qHTS Assay for Inhibitors of BAZ2B. AlphaScreen BAZ2B-H3K14Ac peptide displacement. Potency, µM (highest dose often 114 µM), for the others: top-dose activity change, negative = inhibition, most hits filed as inhibitors. 360,000 compounds, 4.4% hits. AID 504333, 2011; also: % is scaled to controls: 0 for no effect and ±100 for the full control effect; nearly all actives have a fitted effect of over 60% in size
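AlphaScreen luminescence quantifies BAZ2B engagement of H3K14Ac peptide; the protein and biotinylated peptide are both at 50 nM final, buffer PBS pH 7.4 with 0.01% Tween-20, all steps at room temperature.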
HP1b chromo inh – HTS for Inhibitors of HP1-beta Chromodomain Interactions with Methylated Histone Tails. 390,000 compounds, 0.56% hits. Potency, µM (titrated, usually from 114 µM), without a hit: at the top dose activity change, negative = inhibition, usual class: inhibitors. AID 540317, 2011. AlphaScreen HP1-beta / biotin-H3K9me3 peptide binding; also: nearly all actives have a fitted effect of over 70% in size
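Compound inhibition of the preformed complex between 50 nM HP1-beta and 50 nM biotinylated H3K9me3 peptide was read by AlphaScreen. Buffer was PBS pH 7.4 with 0.01% Tween-20. Incubations ran 30 min at room temperature, with 10 ug/mL donor/acceptor beads.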
G9a inh – qHTS Assay for Inhibitors of Histone Lysine Methyltransferase G9a; G9a H3K9 monomethylation, AlphaScreen, 2 h; Potency, µM (titrated, usually from 102 µM), for the others: at the highest dose activity, negative = inhibition, usual class: inhibitors; 350,000 compounds, 8.8% hits; also: % is scaled to controls: 0 for no effect and ±100 for the full control effect; nearly all actives have a fitted effect of over 75% in size
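Step 1: enzyme (final 20 nM) with compound, 15 min RT. Step 2: substrate peptide 500 nM and SAM 20 uM, 2 h RT. Step 3: anti-H3K9me1 antibody and AlphaScreen beads, 10 min, then plate read.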
Sfp PPTase inh – qHTS Assay for Inhibitors of Bacillus subtilis Sfp phosphopantetheinyl transferase (PPTase); 4'-phosphopantetheinyl transferase ffp (Bacillus subtilis), Q9F4F7; Biochemical Sfp PPTase activity, qHTS; Potency, µM, for inactives: largest response in the series, negative = inhibition, hits mostly inhibitors; 310,000 compounds, 3.5% hits; AID 1490, 2009;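 also: the enzyme is Sfp with the accession as filed and its product quenches rhodamine fluorescence; 0% = enzyme reaction without inhibitor and -100% = no enzyme wells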
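Compounds were incubated with enzyme (final 15 nM) for 15 min at room temperature before substrate addition started the reaction. Fluorescence at 525 nm excitation, 598 nm emission was recorded immediately and after 30 minutes.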
PLK1 PBD inh – qHTS for Inhibitors of PLK1-PDB (polo-like kinase 1 - polo-box domain): Primary Screen; Plk1 PBD binding of FITC phosphopeptide, fluorescence polarization; Potency, µM, inactives show max response, negative = inhibition, actives largely listed as inhibitors; 360,000 compounds, 2.8% hits; AID 720504, 2013; also: series mostly up to about 57 µM; % is scaled to controls: 0 for no effect and ±100 for the full control effect; nearly all actives have a fitted effect of over 65% in size
JMJD2A Tudor – qHTS Assay for Inhibitors of JMJD2A-Tudor Domain; Lysine-specific demethylase 4A (Homo sapiens), O75164; AlphaScreen JMJD2A-Tudor / H3K4me3 peptide binding; Potency, µM (top dose mostly 114 µM), for inactives: top-dose activity change, negative = inhibition, hits mostly inhibitors; 390,000 compounds, 4.4% hits; AID 504339, 2011; also: % is scaled to controls: 0 for no effect and ±100 for the full control effect; nearly all actives have a fitted effect of over 50% in size
Target sequence (O75164 whole entry, looked up, the tested form may be a part): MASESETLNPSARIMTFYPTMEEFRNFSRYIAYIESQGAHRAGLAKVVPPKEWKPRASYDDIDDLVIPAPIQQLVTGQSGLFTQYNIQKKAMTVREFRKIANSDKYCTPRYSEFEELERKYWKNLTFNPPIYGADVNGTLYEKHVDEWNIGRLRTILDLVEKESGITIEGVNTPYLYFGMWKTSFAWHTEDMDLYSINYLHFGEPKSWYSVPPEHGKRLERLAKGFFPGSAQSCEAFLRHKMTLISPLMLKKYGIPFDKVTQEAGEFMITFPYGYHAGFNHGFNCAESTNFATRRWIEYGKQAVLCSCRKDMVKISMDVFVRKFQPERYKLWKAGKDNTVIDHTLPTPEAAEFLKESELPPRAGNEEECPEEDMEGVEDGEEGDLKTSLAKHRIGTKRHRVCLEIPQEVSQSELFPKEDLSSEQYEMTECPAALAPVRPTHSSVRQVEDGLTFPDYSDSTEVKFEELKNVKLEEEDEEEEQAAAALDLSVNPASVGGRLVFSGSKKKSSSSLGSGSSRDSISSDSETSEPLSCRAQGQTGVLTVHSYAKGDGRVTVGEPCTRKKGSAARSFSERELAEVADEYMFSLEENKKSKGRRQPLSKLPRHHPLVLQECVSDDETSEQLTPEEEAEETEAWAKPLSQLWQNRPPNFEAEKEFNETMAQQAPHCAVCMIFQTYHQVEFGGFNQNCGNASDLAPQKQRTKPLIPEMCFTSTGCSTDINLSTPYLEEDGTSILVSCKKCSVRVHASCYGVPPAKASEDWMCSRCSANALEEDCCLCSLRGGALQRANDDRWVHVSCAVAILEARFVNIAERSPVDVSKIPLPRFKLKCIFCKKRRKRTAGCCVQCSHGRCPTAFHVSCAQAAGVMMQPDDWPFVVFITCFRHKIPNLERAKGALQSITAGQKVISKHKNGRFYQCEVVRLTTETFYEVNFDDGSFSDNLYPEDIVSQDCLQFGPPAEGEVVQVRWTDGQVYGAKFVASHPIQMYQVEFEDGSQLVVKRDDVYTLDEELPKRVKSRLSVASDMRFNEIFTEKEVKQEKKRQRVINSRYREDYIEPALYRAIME
The depositor's hits bear a star; [ ] = another dose, or the depositor's remark. Calls follow the shape of the dose curve; as a rule, active = well fitted curve in the direction sought with a large enough effect; inconclusive = small, poorly fitted or top-dose-only effect, or another doubt; inactive = no such curve, though single readings can be large; an effect the other way counts as inactive or inconclusive. Potency is read from the fitted curve at half-maximal effect.

What do the screens show for `CN1C=CC(=C2C=CN(C)C=C2)C=C1`?
Sfp PPTase inh: -11%

What do the screens show for `CC1(C)CC(=O)c2sc(NS(=O)(=O)c3ccc(F)cc3)nc2C1`?
BAZ2B block: -25%; HP1b chromo inh: 47%; G9a inh: 79µM*; Sfp PPTase inh: -21%; PLK1 PBD inh: -25%; JMJD2A Tudor: -10%

Results for C=CCN1C(=O)/C(=C/c2ccc(-c3ccc(F)cc3)o2)SC1=S ?
BAZ2B block: inconclusive; HP1b chromo inh: -20%; G9a inh: inconclusive; Sfp PPTase inh: 56µM*; PLK1 PBD inh: -11%; JMJD2A Tudor: inconclusive

Results for Cn1cccc1C(=S)N1CCOCC1 ?
BAZ2B block: 9%; HP1b chromo inh: -15%; G9a inh: inconclusive; Sfp PPTase inh: -27%; PLK1 PBD inh: inconclusive; JMJD2A Tudor: -11%

Results for COc1ccc(CN2CCNC(=O)C2CC(=O)NC2CCCC2)cc1OC (stereo not given) ?
BAZ2B block: -31%; HP1b chromo inh: 4%; G9a inh: 71µM*; Sfp PPTase inh: 10%; PLK1 PBD inh: -15%; JMJD2A Tudor: inconclusive

How did O=C(CN(c1ccc(Cl)c(C(F)(F)F)c1)S(=O)(=O)c1ccccc1)N1CCc2ccccc2C1 do in these assays?
BAZ2B block: 1%; HP1b chromo inh: 45%; G9a inh: 13%[59 µM]; JMJD2A Tudor: 2%

Results for S=c1[nH]nc(C2CCCCC2)n1/N=C/c1ccccc1 ?
BAZ2B block: -38%; HP1b chromo inh: -8%; G9a inh: 20µM*; Sfp PPTase inh: -11%; PLK1 PBD inh: inconclusive; JMJD2A Tudor: 56µM*

How did CCOC(=O)c1c(-c2cccs2)csc1NC(=O)CN1CCOCC1 do in these assays?
BAZ2B block: -6%; HP1b chromo inh: 37%; G9a inh: 11%[59 µM]; Sfp PPTase inh: -21%; PLK1 PBD inh: 0%; JMJD2A Tudor: 13%

How did CCc1nnc(N/N=C/c2c(F)cccc2Cl)n1N do in these assays?
BAZ2B block: -5%; HP1b chromo inh: 45%; G9a inh: 45µM*; Sfp PPTase inh: -25%; PLK1 PBD inh: 1%; JMJD2A Tudor: 7%

How did COC(=O)c1c(NC(=O)Cc2ccc(OC)c(S(=O)(=O)N3CCOCC3)c2)sc(C)c1C do in these assays?
BAZ2B block: -26%; HP1b chromo inh: -9%; G9a inh: 50µM*; PLK1 PBD inh: -11%; JMJD2A Tudor: -30%

How did Cc1ccc(-c2nc3c4ccccc4ccn3c2Cc2ccsc2)cc1 do in these assays?
PLK1 PBD inh: 4%

What do the screens show for `O=C(/C=C/c1ccccc1)NC(=O)c1ccccc1O`?
BAZ2B block: 79µM*; HP1b chromo inh: 24%; G9a inh: inconclusive; Sfp PPTase inh: 12%; PLK1 PBD inh: -10%; JMJD2A Tudor: inconclusive

Results for COc1ccc2nc(N)sc2c1 ?
BAZ2B block: -1%; HP1b chromo inh: 25%; G9a inh: 10%[12.7 µM]; Sfp PPTase inh: 17%; PLK1 PBD inh: -1%; JMJD2A Tudor: -8%

What do the screens show for `Cc1ncsc1CCC(=O)N1CCCC(Nc2ccc(C(C)C)cc2)C1` (stereo not given)?
BAZ2B block: -37%; HP1b chromo inh: 16%; G9a inh: 50µM*; Sfp PPTase inh: 20%; PLK1 PBD inh: 4%; JMJD2A Tudor: -25%

Results for COc1cc(O)c(C(CCN2CCN(c3ccccc3)CC2)c2ccc3c(c2)OCO3)c(OC)c1 (stereo not given) ?
BAZ2B block: 10µM*; HP1b chromo inh: -28%; G9a inh: inconclusive; Sfp PPTase inh: 17%; PLK1 PBD inh: 6%; JMJD2A Tudor: 18µM*

How did COc1ccc(NS(=O)(=O)c2cc([N+](=O)[O-])ccc2NN=Cc2ccccc2OCC(=O)O)cc1 do in these assays?
HP1b chromo inh: 23%; PLK1 PBD inh: inconclusive; JMJD2A Tudor: inconclusive

How did CC(C)(C)OC(=O)N1CCC(NC(=O)c2[nH]cnc2C(=O)Nc2ccon2)CC1 do in these assays?
BAZ2B block: 56µM*; HP1b chromo inh: 63%; G9a inh: 11%[0.501 µM]; PLK1 PBD inh: 5%; JMJD2A Tudor: -23%

How did C[C@@]12C=Cc3occc3C1CC[C@@]13C[C@@H](CCC12)[C@@](O)(CO)C3 (stereo not given in full) do in these assays?
G9a inh: 14µM*; Sfp PPTase inh: -28%

How did COc1cccc(CSc2nc3ccncc3n2CC(=O)Nc2ccc(OC)c(OC)c2OC)c1 do in these assays?
BAZ2B block: -2%; HP1b chromo inh: 51%; G9a inh: inconclusive; JMJD2A Tudor: -34%

What do the screens show for `CCOc1ccc(NC(=O)CN(c2ccc(CC)cc2)S(=O)(=O)c2c(C)noc2C)cc1`?
BAZ2B block: -3%; HP1b chromo inh: 24%; G9a inh: 5%[59 µM]; JMJD2A Tudor: -16%

What do the screens show for `N#Cc1c[nH]n2c(NC3CCCCC3)c(-c3ccccc3F)nc12`?
BAZ2B block: -12%; HP1b chromo inh: 3%; G9a inh: -7%[59 µM]; JMJD2A Tudor: -16%

What do the screens show for `Cn1nnc2cc(C(=O)N3CCN(c4ccccn4)CC3)ccc21`?
BAZ2B block: 4%; HP1b chromo inh: -2%; G9a inh: 18µM*; Sfp PPTase inh: 21%; PLK1 PBD inh: -9%; JMJD2A Tudor: -12%

Bioassay records as filed in PubChem BioAssay.
